# Results as given in the supplement of paper PMC8728848.
# Only a selection was taken, and the strongest signals are over-represented in it overall.
# B1: Banana lectin (Musa acuminata) (protein)
# chain: MNGAIKVGAWGGNGGSAFDMGPAYRIISVKIFSGDVVDGVDVTFTYYGKTETRHYGGSGGTPHEIVLQEGEYLVGMAGEVANYTGAVVLGKLGFSTNKKAYGPFGNTGGTPFSLPIAAGKISGFFGRGGKFLDAIGVYLEPLEHHHHHH
# Experiments:
# Assay in all cases: glycan array binding signal (z-score within array); higher = stronger binding
# Details in all cases: glycan notation: IUPAC condensed, linker removed; mutation: H84T
# Fuc(a1-2)Gal(b1-3)GlcNAc = biological target: Fuc(a1-2)Gal(b1-3)GlcNAc
# Outline: (§1)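 Glycan array binding is given as a within-array Z-score, which can be read as non-binding when negative. The arrays, 3228 of them, came from the Consortium for Functional Glycomics database and were retained only where the protein sequence was available. Z-scores were averaged across arrays of the same protein sequence at different concentrations or buffers and across linkers.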
# [1] = biological target: Fuc(a1-2)Gal(b1-3)GlcNAc(b1-2)Man(a1-3)[Fuc(a1-2)Gal(b1-3)GlcNAc(b1-2)Man(a1-6)]Man(b1-4)GlcNAc(b1-4)[Fuc(a1-6)]GlcNAc
# Outline: as §1
# [2] = biological target: Fuc(a1-2)Gal(b1-4)GlcNAc(b1-3)Gal(b1-4)GlcNAc(b1-2)Man(a1-3)[Fuc(a1-2)Gal(b1-4)GlcNAc(b1-3)Gal(b1-4)GlcNAc(b1-2)Man(a1-6)]Man(b1-4)GlcNAc(b1-4)GlcNAc
# Outline: as §1
# [3] = biological target: Fuc(a1-2)Gal(b1-4)[Fuc(a1-3)]GlcNAc(b1-3)[Neu5Ac(a2-6)Gal(b1-4)GlcNAc(b1-6)]Gal(b1-4)Glc
# Outline: as §1
# [4] = biological target: Fuc(a1-2)[GalNAc(a1-3)]Gal(b1-3)GalNAc(b1-3)Gal(a1-4)Gal(b1-4)Glc
# Outline: as §1
# Fuc(a1-3)GlcNAc = biological target: Fuc(a1-3)GlcNAc
# Outline: as §1
# Fuc(b1-3)GlcNAc = biological target: Fuc(b1-3)GlcNAc
# Outline: as §1
# [5] = biological target: Gal(a1-3)Gal(b1-3)[Fuc(a1-4)]GlcNAc(b1-2)Man(a1-3)[Gal(a1-3)Gal(b1-3)[Fuc(a1-4)]GlcNAc(b1-2)Man(a1-6)]Man(b1-4)GlcNAc(b1-4)GlcNAc
# Outline: as §1
# [6] = biological target: Gal(b1-3)GlcNAc(b1-6)GalNAc
# Outline: as §1
# [7] = biological target: Gal(b1-3)[Neu5Ac(a2-6)]GalNAc
# Outline: as §1
# [8] = biological target: Gal(b1-4)GlcNAc(b1-2)[Gal(b1-4)GlcNAc(b1-6)]Man(a1-6)[GlcNAc(b1-4)][Gal(b1-4)GlcNAc(b1-2)Man(a1-3)]Man(b1-4)GlcNAc(b1-4)GlcNAc
# Outline: as §1
# [9] = biological target: Gal(b1-4)GlcNAc(b1-6)Gal(b1-4)GlcNAc
# Outline: as §1
# [10] = biological target: Gal3S(b1-4)[Fuc(a1-3)]GlcNAc6S
# Outline: as §1
# [11] = biological target: GlcNAc(a1-4)Gal(b1-4)GalNAc
# Outline: as §1
# [12] = biological target: GlcNAc(b1-3)Gal(b1-4)GlcNAc(b1-3)Gal(b1-4)GlcNAc(b1-3)Gal(b1-4)GlcNAc(b1-2)Man(a1-3)[GlcNAc(b1-3)Gal(b1-4)GlcNAc(b1-3)Gal(b1-4)GlcNAc(b1-3)Gal(b1-4)GlcNAc(b1-2)Man(a1-6)]Man(b1-4)GlcNAc(b1-4)[Fuc(a1-6)]GlcNAc
# Outline: as §1
# [13] = biological target: GlcNAc6S(b1-3)Gal(b1-4)GlcNAc
# Outline: as §1
# Kdn(a2-3)Gal(b1-4)GlcNAc = biological target: Kdn(a2-3)Gal(b1-4)GlcNAc
# Outline: as §1
# [14] = biological target: Man(a1-2)Man(a1-2)Man(a1-6)[Man(a1-3)]Man
# Outline: as §1
# [15] = biological target: Man(a1-2)Man(a1-3)[Man(a1-2)Man(a1-6)]Man
# Outline: as §1
# [16] = biological target: Man(a1-2)Man(a1-3)[Man(a1-2)Man(a1-6)]Man(a1-6)[Man(a1-2)Man(a1-2)Man(a1-3)]Man
# Outline: as §1
# [17] = biological target: Man(a1-2)Man(a1-3)[Man(a1-2)Man(a1-6)]Man(a1-6)[Man(a1-2)Man(a1-2)Man(a1-3)]Man(b1-4)GlcNAc(b1-4)GlcNAc
# Outline: as §1
# [18] = biological target: Man(a1-2)Man(a1-3)[Man(a1-6)]Man(a1-6)[Man(a1-2)Man(a1-3)]Man(b1-4)GlcNAc(b1-4)GlcNAc
# Outline: as §1
# [19] = biological target: Man(a1-2)Man(a1-6)[Man(a1-3)]Man(a1-6)[Man(a1-2)Man(a1-2)Man(a1-3)]Man
# Outline: as §1
# [20] = biological target: Man(a1-2)Man(a1-6)[Man(a1-3)]Man(a1-6)[Man(a1-2)Man(a1-2)Man(a1-3)]Man(b1-4)GlcNAc(b1-4)GlcNAc
# Outline: as §1
# Man(a1-3)[Man(a1-6)]Man = biological target: Man(a1-3)[Man(a1-6)]Man
# Outline: as §1
# [21] = biological target: Man(a1-3)[Man(a1-6)]Man(a1-6)[Man(a1-2)Man(a1-3)]Man(b1-4)GlcNAc(b1-4)GlcNAc
# Outline: as §1
# [22] = biological target: Man(a1-3)[Man(a1-6)]Man(a1-6)[Man(a1-3)]Man(b1-4)GlcNAc(b1-4)GlcNAc
# Outline: as §1
# [23] = biological target: Man(a1-3)[Man(a1-6)]Man(b1-4)GlcNAc(b1-4)GlcNAc
# Outline: as §1
# [24] = biological target: Man(a1-3)[Man(a1-6)]Man(b1-4)GlcNAc(b1-4)[Fuc(a1-6)]GlcNAc
# Outline: as §1
# Neu5Ac(a2-3)Gal = biological target: Neu5Ac(a2-3)Gal
# Outline: as §1
# [25] = biological target: Neu5Ac(a2-3)Gal(b1-4)GlcNAc(b1-2)Man
# Outline: as §1
# [26] = biological target: Neu5Ac(a2-3)Gal(b1-4)GlcNAc(b1-2)Man(a1-3)[Neu5Ac(a2-3)Gal(b1-4)GlcNAc(b1-2)Man(a1-6)]Man(b1-4)GlcNAc(b1-4)GlcNAc
# Outline: as §1
# [27] = biological target: Neu5Ac(a2-3)Gal(b1-4)GlcNAc(b1-3)Gal(b1-3)GlcNAc
# Outline: as §1
# [28] = biological target: Neu5Ac(a2-3)Gal(b1-4)GlcNAc(b1-3)Gal(b1-4)GlcNAc(b1-3)[Neu5Ac(a2-3)Gal(b1-4)GlcNAc(b1-3)Gal(b1-4)GlcNAc(b1-6)]GalNAc
# Outline: as §1
# [29] = biological target: Neu5Ac(a2-3)Gal(b1-4)GlcNAc(b1-3)Gal(b1-4)[Fuc(a1-3)]GlcNAc
# Outline: as §1
# [30] = biological target: Neu5Ac(a2-3)Gal(b1-4)[Fuc(a1-3)]GlcNAc
# Outline: as §1
# [31] = biological target: Neu5Ac(a2-3)Gal(b1-4)[Fuc(a1-3)]GlcNAc(b1-6)[Gal(b1-3)]GalNAc
# Outline: as §1
# [32] = biological target: Neu5Ac(a2-6)Gal(b1-4)GlcNAc(b1-2)Man(a1-3)[Man(a1-6)]Man(b1-4)GlcNAc(b1-4)GlcNAc
# Outline: as §1
# [33] = biological target: Neu5Ac(a2-6)Gal(b1-4)GlcNAc(b1-2)[Neu5Ac(a2-6)Gal(b1-4)GlcNAc(b1-4)]Man(a1-3)[GlcNAc(b1-4)][Neu5Ac(a2-6)Gal(b1-4)GlcNAc(b1-4)Man(a1-6)]Man(b1-4)GlcNAc(b1-4)GlcNAc
# Outline: as §1
# [34] = biological target: Neu5Ac(b2-6)Gal(b1-4)GlcNAc
# Outline: as §1
# [35] = biological target: Neu5Gc(a2-8)Neu5Gc(a2-3)Gal(b1-4)GlcNAc
# Outline: as §1
binder,measurement,setting,value
B1,glycan array binding signal (z-score),Fuc(a1-2)Gal(b1-3)GlcNAc,-0.164
same,glycan array binding signal (z-score),[1],-0.026
same,glycan array binding signal (z-score),[2],-0.09
same,glycan array binding signal (z-score),[3],-0.193
same,glycan array binding signal (z-score),[4],-0.165
same,glycan array binding signal (z-score),Fuc(a1-3)GlcNAc,-0.218
same,glycan array binding signal (z-score),Fuc(b1-3)GlcNAc,-0.189
same,glycan array binding signal (z-score),[5],0.562
same,glycan array binding signal (z-score),[6],-0.155
same,glycan array binding signal (z-score),[7],-0.154
same,glycan array binding signal (z-score),[8],-0.098
same,glycan array binding signal (z-score),[9],-0.206
same,glycan array binding signal (z-score),[10],-0.177
same,glycan array binding signal (z-score),[11],-0.184
same,glycan array binding signal (z-score),[12],-0.082
same,glycan array binding signal (z-score),[13],-0.199
same,glycan array binding signal (z-score),Kdn(a2-3)Gal(b1-4)GlcNAc,-0.189
same,glycan array binding signal (z-score),[14],8.2
same,glycan array binding signal (z-score),[15],2.21
same,glycan array binding signal (z-score),[16],7.07
same,glycan array binding signal (z-score),[17],5.46
same,glycan array binding signal (z-score),[18],4.86
same,glycan array binding signal (z-score),[19],5.72
same,glycan array binding signal (z-score),[20],10.1
same,glycan array binding signal (z-score),Man(a1-3)[Man(a1-6)]Man,6.01
same,glycan array binding signal (z-score),[21],11.3
same,glycan array binding signal (z-score),[22],5.96
same,glycan array binding signal (z-score),[23],4.6
same,glycan array binding signal (z-score),[24],1.98
same,glycan array binding signal (z-score),Neu5Ac(a2-3)Gal,-0.212
same,glycan array binding signal (z-score),[25],-0.188
same,glycan array binding signal (z-score),[26],-0.182
same,glycan array binding signal (z-score),[27],-0.175
same,glycan array binding signal (z-score),[28],-0.109
same,glycan array binding signal (z-score),[29],-0.179
same,glycan array binding signal (z-score),[30],-0.19
same,glycan array binding signal (z-score),[31],-0.16
same,glycan array binding signal (z-score),[32],0.399
same,glycan array binding signal (z-score),[33],-0.177
same,glycan array binding signal (z-score),[34],-0.184
same,glycan array binding signal (z-score),[35],-0.162
